The target of test [1] is Protein kinase C gamma type (Homo sapiens) (UniProt P05129). The conditions noted are these: at 1 µM.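 Note: each value is an averaged percent inhibition of the enzyme.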
For test [2], the target named is T1, Protein kinase C iota type (Homo sapiens) (UniProt P41743).
T1 sequence (whole entry): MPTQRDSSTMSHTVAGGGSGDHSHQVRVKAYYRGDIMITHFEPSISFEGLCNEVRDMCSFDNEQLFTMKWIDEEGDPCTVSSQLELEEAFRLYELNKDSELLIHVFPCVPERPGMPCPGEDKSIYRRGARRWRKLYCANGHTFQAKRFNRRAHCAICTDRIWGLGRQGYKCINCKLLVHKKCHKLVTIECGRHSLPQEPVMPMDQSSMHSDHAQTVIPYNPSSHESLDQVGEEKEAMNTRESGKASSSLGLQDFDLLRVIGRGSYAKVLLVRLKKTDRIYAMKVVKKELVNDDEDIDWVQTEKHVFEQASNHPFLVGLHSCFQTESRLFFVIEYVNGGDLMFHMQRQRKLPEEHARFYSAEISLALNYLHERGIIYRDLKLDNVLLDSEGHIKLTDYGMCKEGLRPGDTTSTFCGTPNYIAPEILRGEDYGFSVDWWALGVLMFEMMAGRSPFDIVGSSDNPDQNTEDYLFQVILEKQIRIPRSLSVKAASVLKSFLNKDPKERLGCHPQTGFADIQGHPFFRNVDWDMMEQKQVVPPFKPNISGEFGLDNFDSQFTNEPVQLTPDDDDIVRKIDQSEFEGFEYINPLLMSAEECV
The conditions noted are these: at 0.1 µM.

For test [3], the target named is T1, Protein kinase C iota type (Homo sapiens). The conditions noted are these: at 1 µM.
The target of test [4] is Protein kinase C theta type (Homo sapiens) (UniProt Q04759). As to conditions: at 0.1 µM.
Protein kinase C theta type (Homo sapiens), sequence (Q04759 whole entry, looked up): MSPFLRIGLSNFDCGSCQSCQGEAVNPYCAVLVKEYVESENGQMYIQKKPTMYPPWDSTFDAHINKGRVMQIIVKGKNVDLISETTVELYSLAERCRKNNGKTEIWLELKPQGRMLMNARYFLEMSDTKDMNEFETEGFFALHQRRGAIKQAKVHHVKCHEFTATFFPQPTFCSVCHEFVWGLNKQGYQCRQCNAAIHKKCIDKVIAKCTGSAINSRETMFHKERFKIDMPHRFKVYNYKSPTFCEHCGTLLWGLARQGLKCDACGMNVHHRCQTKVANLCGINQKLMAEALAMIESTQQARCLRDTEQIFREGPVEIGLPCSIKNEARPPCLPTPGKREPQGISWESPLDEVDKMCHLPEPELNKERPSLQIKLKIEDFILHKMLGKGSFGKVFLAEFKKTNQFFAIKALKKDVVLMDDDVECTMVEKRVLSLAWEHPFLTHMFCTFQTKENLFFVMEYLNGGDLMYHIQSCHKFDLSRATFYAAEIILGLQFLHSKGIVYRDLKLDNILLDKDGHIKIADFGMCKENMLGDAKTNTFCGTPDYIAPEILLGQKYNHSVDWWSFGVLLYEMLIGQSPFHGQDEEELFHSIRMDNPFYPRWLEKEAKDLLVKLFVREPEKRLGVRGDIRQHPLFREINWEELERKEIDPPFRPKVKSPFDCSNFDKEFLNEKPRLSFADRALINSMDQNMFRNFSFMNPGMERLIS
Test [5] shares this target. As to conditions: at 1 µM.
Test [6] addresses Protein kinase C beta type (Homo sapiens) (UniProt P05771). As to conditions: at 0.1 µM.
The target is the same in test [7]. As to conditions: at 1 µM.
Test [8] has as its target T2, Serine/threonine-protein kinase D1 (Homo sapiens) (UniProt Q15139).
T2 sequence (whole entry): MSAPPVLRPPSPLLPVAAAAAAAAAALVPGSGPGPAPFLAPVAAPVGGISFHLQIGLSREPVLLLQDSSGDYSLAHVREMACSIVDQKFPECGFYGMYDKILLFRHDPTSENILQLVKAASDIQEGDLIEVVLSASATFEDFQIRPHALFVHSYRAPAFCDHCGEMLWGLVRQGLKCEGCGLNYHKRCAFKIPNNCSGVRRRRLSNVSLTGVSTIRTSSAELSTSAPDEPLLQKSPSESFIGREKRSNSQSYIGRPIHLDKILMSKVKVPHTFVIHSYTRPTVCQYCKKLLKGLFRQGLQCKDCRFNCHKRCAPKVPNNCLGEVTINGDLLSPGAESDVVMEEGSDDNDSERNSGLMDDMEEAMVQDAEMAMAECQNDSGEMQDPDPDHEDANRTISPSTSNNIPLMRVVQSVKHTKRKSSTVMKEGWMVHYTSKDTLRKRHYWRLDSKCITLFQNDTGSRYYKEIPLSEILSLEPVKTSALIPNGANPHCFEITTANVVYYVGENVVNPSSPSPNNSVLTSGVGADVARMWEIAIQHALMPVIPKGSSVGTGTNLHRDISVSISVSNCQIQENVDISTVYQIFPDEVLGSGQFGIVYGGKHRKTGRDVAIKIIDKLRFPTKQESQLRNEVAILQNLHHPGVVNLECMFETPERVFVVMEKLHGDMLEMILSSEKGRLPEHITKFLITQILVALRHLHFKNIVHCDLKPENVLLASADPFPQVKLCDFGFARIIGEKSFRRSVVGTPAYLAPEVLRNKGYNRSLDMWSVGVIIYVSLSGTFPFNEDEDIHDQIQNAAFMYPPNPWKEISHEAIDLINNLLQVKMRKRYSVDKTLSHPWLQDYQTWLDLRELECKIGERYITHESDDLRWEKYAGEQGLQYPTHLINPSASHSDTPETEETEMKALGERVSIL
The conditions noted are these: at 0.1 µM.

In test [9] the target is T2, Serine/threonine-protein kinase D1 (Homo sapiens). The conditions noted are these: at 1 µM.
Test [10] concerns the target T3, Serine/threonine-protein kinase D2 (Homo sapiens) (UniProt Q9BZL6).
T3 sequence (whole entry): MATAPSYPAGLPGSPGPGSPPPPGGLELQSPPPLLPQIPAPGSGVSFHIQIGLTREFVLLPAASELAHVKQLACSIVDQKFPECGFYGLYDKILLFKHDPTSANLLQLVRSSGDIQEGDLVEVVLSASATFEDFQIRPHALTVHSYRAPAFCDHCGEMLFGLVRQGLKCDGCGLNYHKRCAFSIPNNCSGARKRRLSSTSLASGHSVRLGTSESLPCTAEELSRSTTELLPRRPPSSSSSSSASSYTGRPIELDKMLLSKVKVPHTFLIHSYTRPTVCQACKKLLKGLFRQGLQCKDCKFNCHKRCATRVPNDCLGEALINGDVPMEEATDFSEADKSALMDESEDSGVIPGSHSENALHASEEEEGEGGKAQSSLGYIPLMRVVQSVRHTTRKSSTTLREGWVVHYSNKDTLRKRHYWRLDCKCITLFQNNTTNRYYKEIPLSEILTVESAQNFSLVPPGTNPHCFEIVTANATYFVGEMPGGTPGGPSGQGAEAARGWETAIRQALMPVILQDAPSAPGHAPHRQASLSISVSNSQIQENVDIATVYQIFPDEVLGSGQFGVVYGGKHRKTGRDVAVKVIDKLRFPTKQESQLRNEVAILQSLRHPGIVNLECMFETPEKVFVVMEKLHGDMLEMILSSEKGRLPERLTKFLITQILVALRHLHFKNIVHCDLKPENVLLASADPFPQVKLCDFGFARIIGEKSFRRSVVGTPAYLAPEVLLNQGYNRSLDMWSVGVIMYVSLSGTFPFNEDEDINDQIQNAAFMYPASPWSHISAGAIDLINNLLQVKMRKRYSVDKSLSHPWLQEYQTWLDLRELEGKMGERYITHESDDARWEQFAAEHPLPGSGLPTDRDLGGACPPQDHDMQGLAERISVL
The conditions noted are these: at 0.1 µM.

For test [11], the target named is T3, Serine/threonine-protein kinase D2 (Homo sapiens). As to conditions: at 1 µM.
The target in test [12] is T4, Serine/threonine-protein kinase D3 (Homo sapiens) (UniProt O94806).
T4 sequence (whole entry): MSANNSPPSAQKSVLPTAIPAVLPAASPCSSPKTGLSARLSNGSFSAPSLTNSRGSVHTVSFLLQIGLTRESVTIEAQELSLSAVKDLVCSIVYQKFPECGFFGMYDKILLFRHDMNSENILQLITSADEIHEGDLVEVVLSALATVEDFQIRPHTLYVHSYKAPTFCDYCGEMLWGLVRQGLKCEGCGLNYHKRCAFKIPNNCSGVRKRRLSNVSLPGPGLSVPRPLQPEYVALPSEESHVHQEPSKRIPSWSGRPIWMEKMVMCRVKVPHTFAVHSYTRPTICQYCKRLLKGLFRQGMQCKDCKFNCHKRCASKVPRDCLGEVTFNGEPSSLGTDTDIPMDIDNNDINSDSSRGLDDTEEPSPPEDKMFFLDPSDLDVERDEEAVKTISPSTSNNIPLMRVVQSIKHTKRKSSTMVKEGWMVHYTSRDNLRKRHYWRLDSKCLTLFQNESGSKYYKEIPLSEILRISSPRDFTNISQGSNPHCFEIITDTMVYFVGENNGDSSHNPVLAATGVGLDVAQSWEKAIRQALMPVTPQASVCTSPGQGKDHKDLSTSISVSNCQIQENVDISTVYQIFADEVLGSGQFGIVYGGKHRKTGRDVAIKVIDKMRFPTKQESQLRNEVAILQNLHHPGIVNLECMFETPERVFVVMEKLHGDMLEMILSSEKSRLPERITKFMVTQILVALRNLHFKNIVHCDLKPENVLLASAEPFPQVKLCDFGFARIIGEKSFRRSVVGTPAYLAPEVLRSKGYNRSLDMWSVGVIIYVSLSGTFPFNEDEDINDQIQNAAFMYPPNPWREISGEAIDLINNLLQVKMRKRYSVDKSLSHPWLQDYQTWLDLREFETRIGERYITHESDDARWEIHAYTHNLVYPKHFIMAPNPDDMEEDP
The conditions noted are these: at 0.1 µM.

Test [13] has as its target T4, Serine/threonine-protein kinase D3 (Homo sapiens). The conditions noted are these: at 1 µM.
The target of test [14] is T5, cGMP-dependent protein kinase 1 (Homo sapiens) (UniProt Q13976).
T5 sequence (whole entry): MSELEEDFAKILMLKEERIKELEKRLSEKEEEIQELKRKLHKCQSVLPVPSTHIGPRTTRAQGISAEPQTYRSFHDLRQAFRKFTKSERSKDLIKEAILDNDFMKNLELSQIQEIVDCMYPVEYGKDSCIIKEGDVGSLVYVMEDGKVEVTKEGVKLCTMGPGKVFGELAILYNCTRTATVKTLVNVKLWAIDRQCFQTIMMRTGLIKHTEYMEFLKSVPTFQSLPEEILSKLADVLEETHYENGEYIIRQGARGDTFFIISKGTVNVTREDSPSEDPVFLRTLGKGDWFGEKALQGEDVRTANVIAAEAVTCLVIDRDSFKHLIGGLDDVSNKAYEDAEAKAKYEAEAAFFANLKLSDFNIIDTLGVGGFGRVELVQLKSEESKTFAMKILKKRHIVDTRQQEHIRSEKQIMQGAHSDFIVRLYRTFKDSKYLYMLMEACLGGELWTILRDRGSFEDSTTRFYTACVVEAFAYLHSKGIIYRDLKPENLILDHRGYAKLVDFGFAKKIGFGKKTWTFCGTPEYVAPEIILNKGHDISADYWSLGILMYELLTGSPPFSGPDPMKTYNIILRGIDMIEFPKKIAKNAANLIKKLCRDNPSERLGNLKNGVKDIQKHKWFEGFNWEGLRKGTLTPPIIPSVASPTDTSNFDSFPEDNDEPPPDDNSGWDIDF
As to conditions: at 0.1 µM.

Test [15] concerns the target T5, cGMP-dependent protein kinase 1 (Homo sapiens). As to conditions: at 1 µM.
Test [16] deals with T6, cGMP-dependent protein kinase 2 (Homo sapiens) (UniProt Q13237).
T6 sequence (whole entry): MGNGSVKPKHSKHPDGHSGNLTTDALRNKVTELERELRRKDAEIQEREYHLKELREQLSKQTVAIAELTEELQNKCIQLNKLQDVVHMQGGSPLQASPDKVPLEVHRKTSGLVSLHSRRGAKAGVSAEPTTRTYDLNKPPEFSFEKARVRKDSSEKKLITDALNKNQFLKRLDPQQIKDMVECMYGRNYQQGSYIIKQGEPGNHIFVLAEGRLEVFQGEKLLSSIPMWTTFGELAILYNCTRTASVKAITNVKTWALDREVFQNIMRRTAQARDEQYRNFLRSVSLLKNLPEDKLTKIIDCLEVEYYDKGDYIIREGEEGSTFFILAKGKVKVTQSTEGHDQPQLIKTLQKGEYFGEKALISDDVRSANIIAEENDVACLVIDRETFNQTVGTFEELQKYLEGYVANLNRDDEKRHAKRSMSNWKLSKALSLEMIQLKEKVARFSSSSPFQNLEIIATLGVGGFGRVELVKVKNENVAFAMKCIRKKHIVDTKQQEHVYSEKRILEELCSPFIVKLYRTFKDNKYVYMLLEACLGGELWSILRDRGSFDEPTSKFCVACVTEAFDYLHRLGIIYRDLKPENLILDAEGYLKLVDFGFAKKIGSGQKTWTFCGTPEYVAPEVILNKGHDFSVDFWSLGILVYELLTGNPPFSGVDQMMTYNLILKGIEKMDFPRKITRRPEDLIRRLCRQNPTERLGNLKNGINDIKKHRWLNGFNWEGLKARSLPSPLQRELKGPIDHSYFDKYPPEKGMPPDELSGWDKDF
The conditions noted are these: at 0.1 µM.

Test [17] addresses T6, cGMP-dependent protein kinase 2 (Homo sapiens). The conditions noted are these: at 1 µM.
In test [18] the target is T7, cAMP-dependent protein kinase catalytic subunit PRKX (Homo sapiens) (UniProt P51817).
T7 sequence (whole entry): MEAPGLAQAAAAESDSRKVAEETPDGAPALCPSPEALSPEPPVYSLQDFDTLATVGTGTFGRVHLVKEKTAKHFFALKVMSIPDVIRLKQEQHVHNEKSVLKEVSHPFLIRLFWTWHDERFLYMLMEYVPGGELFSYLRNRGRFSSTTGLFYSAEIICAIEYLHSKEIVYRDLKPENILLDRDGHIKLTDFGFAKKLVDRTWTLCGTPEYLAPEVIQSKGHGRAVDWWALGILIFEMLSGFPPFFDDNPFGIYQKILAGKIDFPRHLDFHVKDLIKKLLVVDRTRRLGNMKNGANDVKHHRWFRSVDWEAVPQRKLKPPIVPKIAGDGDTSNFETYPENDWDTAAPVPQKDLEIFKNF
As to conditions: at 0.1 µM.

Test [19] addresses T7, cAMP-dependent protein kinase catalytic subunit PRKX (Homo sapiens). As to conditions: at 1 µM.
For test [20], the target named is Rho-associated protein kinase 1 (Homo sapiens) (UniProt Q13464). As to conditions: at 0.1 µM.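 Note: values are mean percent inhibition of ROCK1.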
Rho-associated protein kinase 1 (Homo sapiens), sequence (Q13464 2-1354 limits assumed): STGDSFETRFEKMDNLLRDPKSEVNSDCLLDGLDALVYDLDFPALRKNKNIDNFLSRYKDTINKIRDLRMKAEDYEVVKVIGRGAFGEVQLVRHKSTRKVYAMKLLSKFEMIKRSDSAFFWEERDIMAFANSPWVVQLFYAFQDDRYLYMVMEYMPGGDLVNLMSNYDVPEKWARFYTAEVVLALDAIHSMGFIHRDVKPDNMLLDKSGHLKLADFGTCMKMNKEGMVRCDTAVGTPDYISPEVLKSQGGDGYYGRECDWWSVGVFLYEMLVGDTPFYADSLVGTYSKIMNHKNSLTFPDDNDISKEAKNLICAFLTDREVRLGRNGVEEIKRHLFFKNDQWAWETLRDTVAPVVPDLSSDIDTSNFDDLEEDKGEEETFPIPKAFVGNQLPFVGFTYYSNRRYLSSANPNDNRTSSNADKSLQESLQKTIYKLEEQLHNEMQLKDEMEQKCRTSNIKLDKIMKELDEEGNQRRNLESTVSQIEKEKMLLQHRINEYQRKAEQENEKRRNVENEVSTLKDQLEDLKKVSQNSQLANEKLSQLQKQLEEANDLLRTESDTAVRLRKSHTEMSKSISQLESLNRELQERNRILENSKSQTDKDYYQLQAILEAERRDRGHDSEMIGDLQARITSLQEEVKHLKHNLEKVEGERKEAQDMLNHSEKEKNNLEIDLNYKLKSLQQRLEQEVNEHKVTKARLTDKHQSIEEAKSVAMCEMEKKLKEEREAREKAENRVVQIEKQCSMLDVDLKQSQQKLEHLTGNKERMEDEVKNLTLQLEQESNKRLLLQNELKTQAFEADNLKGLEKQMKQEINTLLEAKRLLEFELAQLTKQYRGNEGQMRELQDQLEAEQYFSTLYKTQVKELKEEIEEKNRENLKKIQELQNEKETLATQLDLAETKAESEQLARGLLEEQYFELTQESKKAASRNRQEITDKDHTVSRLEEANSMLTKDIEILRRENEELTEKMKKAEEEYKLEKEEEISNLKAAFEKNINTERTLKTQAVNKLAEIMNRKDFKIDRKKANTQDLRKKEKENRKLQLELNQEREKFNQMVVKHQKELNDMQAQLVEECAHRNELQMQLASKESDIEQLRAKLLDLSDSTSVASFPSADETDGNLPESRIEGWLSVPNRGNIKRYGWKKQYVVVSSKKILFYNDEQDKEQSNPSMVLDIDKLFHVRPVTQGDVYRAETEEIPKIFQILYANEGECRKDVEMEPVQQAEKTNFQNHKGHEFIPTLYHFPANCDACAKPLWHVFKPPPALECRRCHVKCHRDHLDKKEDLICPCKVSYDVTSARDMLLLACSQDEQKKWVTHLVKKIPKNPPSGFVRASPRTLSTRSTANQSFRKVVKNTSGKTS

Protein kinase C beta type (Homo sapiens), sequence (P05771 2-671 limits assumed): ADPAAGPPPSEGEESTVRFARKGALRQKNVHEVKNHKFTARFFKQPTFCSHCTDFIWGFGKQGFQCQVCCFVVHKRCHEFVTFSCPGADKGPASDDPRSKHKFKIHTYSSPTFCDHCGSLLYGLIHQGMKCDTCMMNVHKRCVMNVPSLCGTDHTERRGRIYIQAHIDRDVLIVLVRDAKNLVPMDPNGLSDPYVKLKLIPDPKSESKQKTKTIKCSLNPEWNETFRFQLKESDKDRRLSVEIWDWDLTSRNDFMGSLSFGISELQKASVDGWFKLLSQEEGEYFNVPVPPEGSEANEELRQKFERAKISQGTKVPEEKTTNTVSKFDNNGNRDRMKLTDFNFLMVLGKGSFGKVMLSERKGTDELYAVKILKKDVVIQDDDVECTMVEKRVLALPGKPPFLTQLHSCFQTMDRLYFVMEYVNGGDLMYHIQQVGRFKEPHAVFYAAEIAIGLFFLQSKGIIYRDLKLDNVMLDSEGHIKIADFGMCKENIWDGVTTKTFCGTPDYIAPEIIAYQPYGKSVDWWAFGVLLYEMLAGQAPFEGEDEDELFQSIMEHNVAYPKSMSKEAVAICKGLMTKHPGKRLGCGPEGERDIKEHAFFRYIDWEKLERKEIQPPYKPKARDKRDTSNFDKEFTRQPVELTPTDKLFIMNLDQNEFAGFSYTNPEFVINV

Broadly, the inhibition is the drop in the measured response relative to a control, in per cent. In the case of `COc1ccc2cc(-c3c(-c4ccncc4)nc(-c4ccc([S+](C)[O-])cc4C)n3C)ccc2c1` (stereo not given), the inhibition in [1] is -0.38%; in [2] it was 0.41%; in test [3], -0.63%; in test [4], -1.05%; in [5], -1.26%; in [6], 0.04%. The inhibition in test [7] was 5.01%; in test [8] it was -0.67%; in test [9] it was -0.16%; in test [10], -0.62%; in test [11], 0.1%; in [12] it was -0.55%. Besides, the inhibition is -0.05% in test [13]; 0.69% in test [14]; 0.56% in test [15]; 0.02% in test [16]; 0.21% in [17]; 0.49% in [18]. In addition, the inhibition was 1.21% in test [19] and -0.64% in test [20].

The record behind these values is ChEMBL document CHEMBL1961873, “Compounds: GSK PKIS; Assays: Nanosyn kinase panel” (2012).
